Experimental findings from PubChem BioAssay (EPA / NIEHS) are described below.

Inconclusive results are not listed. Active and inactive are the calls of the source. How the source made its calls: active means hit-call score of the fitted dose curve at least 0.9, where 1 is the maximum; inconclusive means response in the unintended direction; inactive means score below 0.9.

The experiment can be described thus: ATG_GAL4_TRANS: Attagene TRANS-FACTORIAL HepG2 Assay for GAL4 (Internal Marker) (AID 2282976). The settings on record: HepG2 Attagene TRANS GAL4 internal marker reporter. The method, boiled down: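 In transfected human HepG2 liver cells dosed 24 h, GAL4 reporter mRNA serves as a baseline marker. Detection by RT-PCR with fluorescent capillary electrophoresis, activity fitted upward relative to DMSO.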
On to `Cc1nc(C)nc(N2C[C@@H](C)N(c3ccnc([C@@H](C)O)n3)[C@@H](C)C2)n1`, for which the compound was classed as inactive.
For the compound `c1cc(-c2ccncc2)ccn1`, the outcome was inactive.
Take `CC=Cc1ccc(O)c(OC)c1`: the compound was called inactive.
For the compound `CCCc1cc(=O)[nH]c(=S)[nH]1`, the call was inactive.
Take `O=C(N[C@@H](Cc1ccccc1)[C@@H](O)C(=O)N1C[C@@H](O)[C@@H](O)C1)c1cc2cc(Cl)ccc2[nH]1`: the compound was classed as inactive.
Turning to `O=[N+]([O-])C(CO)(CO)CO`, the call was inactive.
The value for `NCCO` was “inactive”; that for `CC(=O)C(C)=CC1C(C)=CCCC1(C)C` (stereo not given) was “inactive”; that for `C=CCOC(=O)c1ccccc1C(=O)OCC=C` was “inactive”.
In the case of `CCCCCCCCCCC`, the result was inactive.
As to `CCCCOC(=O)CCCCCCCCC(=O)OCCCC`, the outcome was inactive.
For the compound `O=C(OCCCCCOC(=O)c1ccccc1)c1ccccc1`, the result was inactive.
As to `CCCCCCCCCCCCCCCCCC(=O)O`, the call was inactive.
For the compound `CNC(=O)[C@H]1O[C@@H](n2cnc3c(NCc4cc(Cl)ccc4OCc4cc(C)no4)ncnc32)[C@H](O)[C@@H]1N`, the outcome was inactive.
In the case of `OC[C@@H](O)[C@@H](O)[C@H](O)[C@H](O)CO`, the compound was called inactive.
